Screens: PubChem BioAssay, National Center for Advancing Translational Sciences (NCATS)
JMJD2E inh – qHTS Assay for Inhibitors of Human Jumonji Domain Containing 2E (JMJD2E); Lysine-specific demethylase 4E (Homo sapiens), B2RXH2; JMJD2E catalytic domain, FDH-coupled NADH fluorescence (FDH is formaldehyde dehydrogenase); Potency, µM (doses to about 57.1 µM), most hits filed as inhibitors; 1.6% of 230,000 active; active means well fitted inhibition curve with a large enough effect, not every such curve was filed as active; inconclusive means small, poorly fitted or top-dose-only effect, or another doubt; inactive means no such curve, though single readings can be large or run the other way; further: nearly all actives have a fitted effect of over 50% in size
Target sequence (B2RXH2 1-337 limits assumed): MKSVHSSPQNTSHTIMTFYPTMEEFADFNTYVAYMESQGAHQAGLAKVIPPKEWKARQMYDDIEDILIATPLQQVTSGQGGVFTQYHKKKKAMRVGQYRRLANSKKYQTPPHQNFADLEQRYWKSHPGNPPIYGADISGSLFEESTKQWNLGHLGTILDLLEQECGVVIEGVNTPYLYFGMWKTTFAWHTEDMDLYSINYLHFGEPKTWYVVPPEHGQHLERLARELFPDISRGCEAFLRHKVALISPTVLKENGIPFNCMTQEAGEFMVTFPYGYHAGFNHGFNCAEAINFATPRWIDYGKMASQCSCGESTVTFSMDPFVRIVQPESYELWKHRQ
FBPA coupling cs – qHTS Assay for Inhibitors of Fructose-1,6-bisphosphate Aldolase from Giardia Lamblia: Coupling assay counterscreen | activity change, negative = inhibition, % at 58.2 µM, hits read low | coupling enzyme system counterscreen, AmpLite Red fluorescence | 0.67% of 290,000 active | AID 2472, 2010; in the data active means activity change below about -30%
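Fluorescence at 525 nm excitation and 598 nm emission measured inhibition of the coupled detection system without aldolase. Compounds (at 57.5 uM final) were preincubated 10 min at room temperature with coupling enzyme reagent before a 20 min substrate/AmpLite Red step.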
Tau fluor cs – Counterscreen qHTS for Inhibitors of Tau Fibril Formation, Fluorescence Polarization; tau K18 P301L Alexa594 fluorescence, heparin fibrillization; Potency, µM (doses to about 57.7 µM); AID 1463, 2008; 0.93% of 280,000 active; further: nearly all actives have a fitted effect of over 55% in size
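Human K18 P301L tau (15 uM unlabeled plus 0.24 uM Alexa 594-labeled, final) in 100 mM sodium acetate pH 7 was mixed with compound and 20 uM heparin and incubated 6 hr at 37 C.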
Tau fibril FP – qHTS for Inhibitors of Tau Fibril Formation, Fluorescence Polarization. Microtubule-associated protein tau (Homo sapiens), P10636. K18 P301L tau heparin fibrillization, Alexa594 FP, 6 h. Potency, µM (top dose mostly 57.7 µM), most hits filed as inhibitors. 0.39% of 280,000 active; further: nearly all actives have a fitted effect of over 55% in size
Target sequence (P10636 561-689 P618L limits assumed): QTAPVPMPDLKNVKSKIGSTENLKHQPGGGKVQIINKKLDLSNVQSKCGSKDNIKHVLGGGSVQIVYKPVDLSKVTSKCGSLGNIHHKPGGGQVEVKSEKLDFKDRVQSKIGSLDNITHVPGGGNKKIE
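Read-out: fluorescence polarization of Alexa 594-labeled tau (0.24 uM), 555 nm excitation, 632 nm emission. Mixtures held 15 uM unlabeled K18 P301L, compound and 20 uM heparin, pH 7 acetate buffer, incubated 6 hr at 37 C.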
Tau fibril ThT – qHTS for Inhibitors of Tau Fibril Formation, Thioflavin T Binding. Potency, µM (top dose mostly 57.4 µM), hits mostly inhibitors. AID 1460, 2008. Microtubule-associated protein tau (Homo sapiens), P10636. recombinant tau K18 P301L (four-repeat tau fragment), heparin-induced fibrillization, ThT fluorescence. 2.1% of 270,000 active; further: nearly all actives have a fitted effect of over 55% in size
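Heparin-induced fibrillization of the P301L-mutant K18 repeat-domain fragment of human tau was followed by ThT binding in quantitative high-throughput format.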
Each line names hits and unclear results; the compound was inactive in the other large screens; [ ] = another dose, or the depositor's remark. Shown are actives, neighbours in structure and some others; about 3% of the full set was active somewhere. Unless noted, the call rests on the fitted dose curve; in most records, active means well fitted curve in the direction sought with a large enough effect; inconclusive means small, poorly fitted or top-dose-only effect, or another doubt; inactive means no such curve, though single readings can be large; an effect the other way counts as inactive or inconclusive.

Cc1ccc(C(=O)/C=C/c2cn(CN3CCN(C)CC3)c3ccccc23)cc1	JMJD2E inh inconclusive, Tau fluor cs 14µM[quencher], Tau fibril ThT inconclusive
Oc1ccc(/C(Cc2ccc3ccccc3n2)=N\Nc2ccccc2)c(O)c1	Tau fluor cs 11µM[quencher], Tau fibril ThT 11µM
O=C(NC1=C(Nc2ccc(F)cc2)C(=O)c2ccccc2C1=O)c1ccc(Cl)cc1	FBPA coupling cs -42.3, Tau fibril ThT inconclusive
NC(=O)c1cc(-c2ccccc2)sc1NC(=O)CN1CCCCC1	JMJD2E inh inconclusive, Tau fluor cs 18µM[quencher], Tau fibril FP inconclusive
O=C1COCCN1	none (no result: JMJD2E inh, Tau fluor cs, Tau fibril FP, Tau fibril ThT)
Nn1cnnc1N/N=C\c1ccc(-c2ccccc2[N+](=O)[O-])o1	JMJD2E inh 4.47µM, FBPA coupling cs -49.2, Tau fluor cs inconclusive, Tau fibril FP inconclusive, Tau fibril ThT 7.94µM
O=C(N/N=C1/C[C@@H](O)[C@@H](O)[C@@H]2[C@H]3C(=O)N(c4ccc(F)cc4F)C(=O)[C@@H]3CC[C@@H]12)OCc1ccccc1	none (no result: JMJD2E inh)
O=C(Cc1cccc2ccccc12)NN1C(=O)CSC1=S	Tau fibril ThT inconclusive
Cc1sc(-c2ccncc2)nc1OC(=O)c1ccc(Cl)cc1	Tau fibril ThT inconclusive
O=C(NCc1ccccc1)c1sc(=S)n2c1[nH]c(=O)c1ccccc12	Tau fluor cs inconclusive, Tau fibril ThT 14.1µM (no result: FBPA coupling cs)
COC(=O)c1ccc(-c2noc(CN(C)CCC3CCCCO3)n2)cc1 (configuration not stated)	FBPA coupling cs -55, Tau fibril ThT 11µM
Cc1nc2nc(SCc3c(F)cccc3Cl)nn2c(C)c1Cc1ccccc1	none (no result: JMJD2E inh, FBPA coupling cs)
Cc1ccc(C(=O)/C=C/c2c[nH]c3ccccc23)cc1	JMJD2E inh inconclusive, Tau fluor cs 14µM[quencher], Tau fibril ThT inconclusive
Cc1ccc(S(=O)(=O)N2CCC(C(=O)C3C(=O)CC(C)(C)CC3=O)CC2)cc1	none
CCC(CC)C(=O)Nc1nnc(S(=O)(=O)N2CCCC2)s1	none (no result: JMJD2E inh, Tau fluor cs, Tau fibril FP, Tau fibril ThT)
Cc1nc(NC(=O)c2ccccc2)sc1-c1csc(Nc2ccc(F)cc2)n1	Tau fluor cs 14µM[quencher], Tau fibril FP inconclusive, Tau fibril ThT 11µM
NC(C(=O)NC1C(=O)N2C(C(=O)O)=C(Cl)CSC12)c1ccccc1 (configuration not stated)	JMJD2E inh inconclusive, Tau fibril FP inconclusive, Tau fibril ThT 14.1µM
CCOC(=O)CNC(=O)O[C@H]1C(=O)c2ccc(OC)cc2O[C@@H]1c1ccc2c(c1)OCO2	Tau fibril FP inconclusive
CCCCCCNC(=O)N[C@H](C(=O)NCCC[C@H]1CN2C(=NC[C@H]2C)N1CCC(c1ccccc1)c1ccccc1)C(C)O (some centres not stated)	JMJD2E inh 20µM
CC(N)COC(=O)C(CCCCN)NC(=O)Cc1c(-c2ccc3ccccc3c2)[nH]c2c1ccc1ccccc12 (configuration not stated)	none (no result: JMJD2E inh, Tau fluor cs, Tau fibril FP, Tau fibril ThT)
CCOC(=O)C1=C(C)N(c2ccccc2)C(=O)/C1=C\c1ccc(O)c(OC)c1	JMJD2E inh 4.5µM, Tau fluor cs 25µM[quencher], Tau fibril FP 35µM (no result: Tau fibril ThT)
Cc1ccc2cc(N)ccc2n1	JMJD2E inh 32µM
O=[N+]([O-])c1ccc(CSc2ncnc3c2ncn3C2OC(CO)C(O)C2O)cc1 (configuration not stated)	none (no result: JMJD2E inh, FBPA coupling cs)
CC(=O)Nc1ccc(Nc2nc(-c3sc(C)nc3C)cs2)cc1	none (no result: JMJD2E inh, Tau fluor cs, Tau fibril FP, Tau fibril ThT)
Oc1ccccc1Nc1nc(NCc2ccccc2)c2ccccc2n1	JMJD2E inh inconclusive, Tau fluor cs 16µM[quencher]
CCOC(=O)Cc1c(C(=O)OCC)nnc2c(-c3ccccc3)c(C)nn12	Tau fibril ThT inconclusive (no result: JMJD2E inh, FBPA coupling cs)
O=C(OC1CCc2ccccc2C1=O)c1ccccc1O (configuration not stated)	JMJD2E inh inconclusive, Tau fluor cs inconclusive, Tau fibril FP inconclusive, Tau fibril ThT 25µM
C(=N\Nc1nc2ccccc2[nH]1)/c1ccc2c(c1)OCCO2	Tau fluor cs inconclusive, Tau fibril ThT 4µM
COc1ccc(C2NC(=O)NC(c3ccccc3)=C2c2nc3ccccc3s2)cc1 (configuration not stated)	JMJD2E inh inconclusive
